Laboratory results reported in PubChem BioAssay (Tox21).
Results filed as inconclusive are left out. Entries that show only a call come without a potency. Active and inactive are the calls of the source. Calls come from the whole dose curve; as a rule, active = well fitted inhibition curve with a large enough effect in the repeat runs; inconclusive = weak or mixed curves; inactive = flat fitted curve, though single readings scatter.

Biological target: Luciferin 4-monooxygenase (Photinus pyralis) (UniProt P08659)
Sequence (P08659 whole entry, looked up): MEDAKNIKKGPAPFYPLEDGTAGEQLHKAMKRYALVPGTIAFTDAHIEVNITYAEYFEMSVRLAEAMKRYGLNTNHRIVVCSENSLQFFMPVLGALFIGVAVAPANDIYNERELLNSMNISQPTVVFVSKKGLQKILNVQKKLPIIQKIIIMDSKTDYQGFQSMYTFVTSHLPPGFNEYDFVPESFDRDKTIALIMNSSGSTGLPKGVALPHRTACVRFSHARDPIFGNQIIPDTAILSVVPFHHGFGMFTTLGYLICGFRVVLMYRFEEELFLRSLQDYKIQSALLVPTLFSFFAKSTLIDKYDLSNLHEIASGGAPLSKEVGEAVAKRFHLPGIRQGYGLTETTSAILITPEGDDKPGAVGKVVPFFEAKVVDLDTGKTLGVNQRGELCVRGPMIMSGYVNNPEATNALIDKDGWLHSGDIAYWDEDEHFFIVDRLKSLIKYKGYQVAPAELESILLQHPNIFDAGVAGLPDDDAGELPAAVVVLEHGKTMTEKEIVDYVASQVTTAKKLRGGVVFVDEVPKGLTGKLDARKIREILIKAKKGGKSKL
Assay: qHTS assay to identify small molecule inhibitors of firefly luciferase (AID 1224835); note: nearly all actives have a fitted effect of over 25% in size
Details: purified P. pyralis luciferase, luminescence inhibition; series mostly up to 115 µM
From the text: U.S. Tox21 Program National Center for Advancing Translational Sciences [NCATS] NIH Chemical Genomics Center [NCGC] U.S. Environmental Protection Agency [EPA] National Institutes of Environmental Health Sciences [NIEHS] National Toxicology Program [NTP] U.S. Food and Drug Administration [FDA] Tox21 Assay Overview: Firefly (Photinus pyralis) luciferase is one of the most commonly used transcriptional reporters. Firefly luciferase reporter-gene assays are generally considered one of the most sensitive assay types (Wood, 1995; Wood, 1998). However, it was initially observed, in 1991, by Thompson et al., that compounds that resemble the substrates of firefly luciferase (FLuc) can act as competitive inhibitors of the enzyme, and that these compounds, upon interaction with luciferase in the cell, can actually stabilize the protein and increase its half-life. Previous profiling work by other groups to determine the prevalence of compounds that affect FLuc enzymatic activity (PubChem AID 411) identified that ~3% of the MLSMR library (then at ~72K) inhibited FLuc. […] Thus the Tox21 10K library is profiled for activity against FLuc using a biochemical assay of purified FLuc and KM concentrations of FLuc substrates (D-luciferin and ATP).
These assay plates were then treated with 23nL of compound or DMSO using a Kalypsys pin tool, which allows for delivery of a 6-point interplate titration of each compound to the assay plate (quantitative HTS.) 1 uL of firefly luciferase mix (containing 50 mM Tris acetate, pH 7.6, 0.04 uM P. pyralis luciferase, 0.01% Tween, 0.05% BSA and dH2O) was then delivered by FRD to each well. Luciferase activity was then measured using a ViewLux CCD imager.

| SMILES | Potency | activity change, negative = inhibition |
| --- | --- | --- |
| COc1ccccc1OCCNCC(O)COc1cccc2[nH]c3ccccc3c12 (stereo not given) | inactive |  |
| COC(=O)NCCC[Si](OC)(OC)OC | inactive |  |
| Cc1c(C)n(Cc2ccccc2)c2ccc(C(=O)OCCN(C)C)cc12 | 27.5 µM (active) |  |
| CCC(=O)CC(C)CC (stereo not given) |  | 4.97% [at 0.435 µM] (inactive) |
| C=CC(=O)OCCC#N | inactive |  |
| CCOC(=O)COc1ccc(C)cc1 | 63.3 µM (active) |  |
| CCc1ccc(C)nc1 | inactive |  |
| OCCN1CN(CCO)CN(CCO)C1 | inactive |  |
| CC(C)c1ccccc1N | inactive |  |
| CCCCCCCCCCCCCC[n+]1ccccc1 | inactive |  |
| O=C=NCc1cccc(CN=C=O)c1 |  | 3.61% [at 23.6 µM] (inactive) |
| Cc1cccc(C)n1 | inactive |  |
| CCCC(CC)CCCCCCCN (stereo not given) | inactive |  |
| CC1=C(/C=C/C(C)=C/C=C/C(C)=C/C(=O)Nc2ccc(O)cc2)C(C)(C)CCC1 | inactive |  |
| OCCCS | inactive |  |
| CN(C)CCOC(c1ccccc1)c1ccccc1 (tested in a mixture with another compound) | inactive |  |
| Cc1cccc(Br)c1 | inactive |  |
| CCC(C)c1cc([N+](=O)[O-])cc([N+](=O)[O-])c1OC(=O)OC(C)C (stereo not given) | inactive |  |
| Brc1ccccn1 | inactive |  |
| C/C=C/C=N/NC(=O)c1ccncc1 | inactive |  |

| SMILES | Potency | activity change, negative = inhibition |
| --- | --- | --- |
| O=Cc1ccc(F)cc1 | inactive |  |
| O=C(O)CCn1c2c(c3ccccc31)C[C@H](NS(=O)(=O)c1ccc(F)cc1)CC2 | inactive |  |
| CCC1CCCCC1 | inactive |  |
| C=C(C)CCCC | inactive |  |
| O=S(=O)(O)CCCN1CCOCC1 | inactive |  |
| CCN(CC)CCCN(c1ccccc1)C1Cc2ccccc2C1 | inactive |  |
| C/C=C/c1ccc(OC)c(OC)c1 | inactive |  |
| CCCSS/C(CCO)=C(\C)N(C=O)Cc1cnc(C)nc1N | inactive |  |
| CCc1cccc(CC)c1N(COC)C(=O)CS(=O)(=O)O | inactive |  |
| CCCCC(CC)COC(=O)c1ccc(O)cc1 (stereo not given) | inactive |  |
| CCCCCCCC/C=C\CCCCCCCC(=O)NCc1ccc(O)c(OC)c1 | inactive |  |
| CCCC(C)CCC(C)=O (stereo not given) | inactive |  |
| CN(C)c1ccc(N=NS(=O)(=O)O)cc1 | 17.8 µM (active) |  |
| N[C@@H](CSSC[C@H](N)C(=O)O)C(=O)O |  | -0.457% [at 0.435 µM] (inactive) |
| Clc1ccc(C(c2ccccc2Cl)C(Cl)Cl)cc1 (stereo not given) | inactive |  |
| CCOB(OCC)OCC | inactive |  |
| C#CC(O)CCC (stereo not given) | inactive |  |
| CSc1c(Cl)c(Cl)c(Cl)c(Cl)c1Cl | inactive |  |
| CC(C(O)c1ccccc1)N(C)CCOC(c1ccccc1)c1ccccc1 (stereo not given) | inactive |  |
| CC(C)(C)c1cc(/C=C2\SC(=N)NC2=O)cc(C(C)(C)C)c1O | inactive |  |
